AmpC inh detg – inhibitors of E. coli AmpC beta-lactamase with detergent. P00811. AmpC hydrolysis of nitrocefin, absorbance 480 nm, 0.01% Triton. Potency, µM (series often up to 114 µM), for inactives: at the top dose activity change, negative = inhibition, hits mostly inhibitors. actives 0.041% (n = 370,000);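 note: 0% = no-compound wells and -100% = no-enzyme wells; nearly all actives have a fitted effect of over 25% in size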
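20 mM phosphate pH 7.0 + 0.01% (detergent screen) or 0.0001% Triton X-100; 5.3 nM AmpC reagent; cpd preinc 15 min RT; nitrocefin (800 uM stock) to start; A480 q20 s × 4 min; Activity was normalised to no-enzyme and no-compound control wells.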
AMA1 RON2 block – AMA1-RON2 (P. falciparum) interaction inhibition | actives 0.2% (n = 360,000) | AlphaScreen AMA1-biotinylated RON2 peptide binding | Potency, µM (series often up to 58.2 µM), without a hit: top-dose activity change, negative = inhibition, most hits filed as inhibitors;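 note: 0% = vehicle wells and -100% = peptide control; nearly all actives have a fitted effect of over 45% in size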
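AMA1 (3D7) with his tag at 25 nM final met compounds first, then biotinylated RON2 peptide at 25 nM; detection used donor plus acceptor beads, 10 µg/mL apiece, read by AlphaScreen after 30 min at room temperature.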
Giardia FBPA inh-1 – inhibitors of Giardia lamblia fructose-1,6-bisphosphate aldolase; A8B2U2; purified Giardia FBPA; Potency, µM (series often up to 59.6 µM), inactives show at the top dose activity, negative = inhibition, usual class: inhibitors; actives 0.71% (n = 290,000); AID 2451; note: nearly all actives have a fitted effect of over 55% in size
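Giardia FBPA (40 nM reagent) was preincubated 10 min at RT with compound (up to 57.5 uM final), then substrate plus GAPDH/TPI/NAD/arsenate coupling system with diaphorase/resazurin was added; resorufin fluorescence (525/598 nm) was read after 20 min.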
AmpC inh no detg – blocks E. coli AmpC beta-lactamase in detergent-free assay. P00811. AmpC nitrocefin hydrolysis, absorbance 480 nm, 0.0001% Triton. Potency, µM (titrated, usually from 57.1 µM), without a hit: top-dose activity change, negative = inhibition, actives largely listed as inhibitors. actives 0.52% (n = 330,000). AID 485341;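 note: plate controls were no compound for no effect and no enzyme for full effect; nearly all actives have a fitted effect of over 20% in size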
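20 mM phosphate pH 7.0 + 0.01% (detergent screen) or 0.0001% Triton X-100; 5.3 nM AmpC reagent; cpd preinc 15 min RT; nitrocefin (800 uM stock) to start; A480 q20 s × 4 min; Activity was normalised to no-enzyme and no-compound control wells.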
Giardia growth – blocks growth of Giardia lamblia trophozoites. shares compounds with Giardia FBPA inh-1. Giardia lamblia trophozoite growth inhibition. Potency, µM (highest dose often 57.5 µM), inactives show at the highest dose activity change, negative = inhibition, actives largely listed as inhibitors. actives 5% (n = 1,500);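 note: trophozoites exposed to compound for 48 h at 37 °C; nearly all actives have a fitted effect of over 70% in size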
Mammal cell tox – counter-screen for Giardia aldolase inhibitors: mammalian cell toxicity | shares compounds with Giardia FBPA inh-1 | mammalian cell viability counter-screen, qHTS | Potency, µM (doses to about 57.5 µM), without a hit: at the top dose viability change, negative = toxicity, usual class: inhibitors | actives 4% (n = 1,500);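 note: Chinese hamster ovary cells used as mammalian cytotoxicity surrogate; viability measured as cellular ATP by luminescence; compound exposure lasted 48 h before reading; nearly all actives have a fitted effect of over 60% in size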
Giardia FBPA inh-2 – confirmation of Giardia fructose-bisphosphate aldolase inhibitors | AID 2787 | purified Giardia aldolase enzyme activity, qHTS | actives 5% (n = 1,500) | Potency, µM (top dose mostly 57.5 µM), for the others: at the top dose activity change, negative = inhibition, usual class: inhibitors | shares compounds with Giardia FBPA inh-1; note: nearly all actives have a fitted effect of over 45% in size
Rabbit aldolase – blocks rabbit muscle aldolase in Giardia aldolase selectivity test. shares compounds with Giardia FBPA inh-1. Rabbit muscle FBPA enzyme inhibition, selectivity counter-screen. Potency, µM (doses to about 57.5 µM), for inactives: top-dose activity, negative = inhibition, hits mostly inhibitors. actives 4% (n = 1,500). AID 2794; note: nearly all actives have a fitted effect of over 60% in size
Target sequence (P00883 whole entry, looked up): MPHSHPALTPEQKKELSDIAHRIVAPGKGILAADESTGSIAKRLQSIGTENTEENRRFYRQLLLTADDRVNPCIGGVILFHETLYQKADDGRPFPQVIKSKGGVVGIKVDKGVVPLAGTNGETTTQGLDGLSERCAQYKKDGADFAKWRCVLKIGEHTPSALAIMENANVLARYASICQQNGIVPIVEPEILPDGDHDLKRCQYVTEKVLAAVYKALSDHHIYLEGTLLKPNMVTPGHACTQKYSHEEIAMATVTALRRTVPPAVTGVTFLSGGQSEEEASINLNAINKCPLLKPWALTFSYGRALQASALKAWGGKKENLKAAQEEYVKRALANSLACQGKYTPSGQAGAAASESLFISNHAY
GAPDH counter – counter-screen for Giardia aldolase inhibitors: GAPDH coupling enzyme; shares compounds with Giardia FBPA inh-1; GAPDH coupling enzyme counterscreen, biochemical, qHTS; Potency, µM (doses to about 57.5 µM), for inactives: at the highest dose activity change, negative = inhibition, most hits filed as inhibitors; actives 6% (n = 1,500); AID 2795; note: nearly all actives have a fitted effect of over 55% in size
Active calls of the source: *; ? = inconclusive; . = no result given; ! = not active in a repeat; [ ] = dose if it differs, or a comment. The list is not random: actives were taken first. Their share in the collection is about 1.1%. Calls come from the whole dose curve; as a rule, active = well fitted curve in the direction sought with a large enough effect; inconclusive = small, poorly fitted or top-dose-only effect, or another doubt; inactive = no such curve, though single readings can be large; an effect the other way counts as inactive or inconclusive. Unless noted, % is set by controls: 0 for no effect and ±100 for the full control effect; potency is the fitted concentration of half-maximal effect.

SMILES | AmpC inh detg | AMA1 RON2 block | Giardia FBPA inh-1 | AmpC inh no detg | Giardia growth | Mammal cell tox | Giardia FBPA inh-2 | Rabbit aldolase | GAPDH counter
O=C(CN1C(=O)c2ccccc2S1(=O)=O)Nc1ncc(Cl)cc1Cl | . | -18% | . | -39% | . | . | . | . | .
Nc1ccc(C(=O)O)c(O)c1 (tested in a mixture with another compound) | . | . | -15% | . | . | . | . | . | .
OC1COC(c2ccccc2)OC1C1OC(c2ccccc2)OCC1O (centres undefined) | . | -3% | . | . | . | . | . | . | .
O=C(CSc1nnc(SCc2cccc3ccccc23)s1)N/N=C/c1c[nH]c2ccccc12 | -8% | 5% | -11% | -14% | . | . | . | . | .
CC1CCN(S(=O)(=O)c2cccc(C(=O)N3CCN(c4ccc(F)cc4)CC3)c2)CC1 | 9% | 1% | -13% | 134% | . | . | . | . | .
COc1cc(CCN=Cc2cc(Cl)cc(Cl)c2O)c([N+](=O)[O-])cc1OC | . | 96% | . | . | . | . | . | . | .
COC1=C(Nc2ccccc2OC)C(=O)c2ccccc2C1=O | -9% | ? | ? | -19% | . | . | . | . | .
COC(=O)C/C=N/N=C1/NC(=O)/C(=C/C(=O)O)S1 | 6% | 26% | 18µM* | -23% | 0%[10.4 µM] | 1% | -10% | -10% | -14%
COc1ccc(NC(=O)CC(C(=O)O)C(C)c2ccccc2)cc1 (centres undefined) | -18% | -8% | 7% | -16% | . | . | . | . | .
COc1ccc(C)cc1NC(=O)c1ccc(=O)n(Cc2ccccc2)c1 | 0% | . | . | . | . | . | . | . | .
CCCCc1nc(Cl)c(CO)n1Cc1ccc(-c2ccccc2-c2nn[nH]n2)cc1 | ? | 8% | 13µM*! | -30% | ? | 6% | 12% | 26% | 20%
O=[N+]([O-])c1ccc(O)c(/C=N/NC2=NS(=O)(=O)c3ccccc32)c1 | -8% | -7% | 8.9µM* | -8% | -6%[38.3 µM] | -14% | ? | 1% | -16%
Cc1cc(C)nc(NN2C(=O)C=CC2=O)n1 | -18% | 95% | 5µM* | -10% | ? | -6% | 1% | -1% | -1%
O=C(Oc1ccc[nH]c1=O)c1cccc(Cl)c1 | ? | 36% | -18% | -16% | 15%[38.3 µM] | 10% | 0.52µM* | ? | 33µM*
O=[N+]([O-])c1cc2c(cc1CN1CCN(CCOCCO)CC1)OCO2 | -13% | 0% | 10µM* | -15% | -3%[10.4 µM] | 9% | -18% | 5% | 2%
COc1cc(=O)[nH]c(SC(C)C(=O)Nc2cc(C)on2)n1 (centres undefined) | -14% | -1% | ? | -11% | . | . | . | . | .
COc1cc(/C=C2\SC(c3ccccc3)=NC2=O)cc(Cl)c1O | 5% | 3% | 5.6µM* | -20% | 54% | 5% | -26% | -26% | 2%
COc1ccccc1-c1cc(C(=O)Nc2sc3c(c2C#N)CCC(C)C3)c2ccccc2n1 (centres undefined) | -6% | 12% | 7% | ? | . | . | . | . | .
COc1ccccc1OCC#CCN1CCCCCC1 | -4% | ? | ? | 1%[2.29 µM] | . | . | . | . | .
CCOC(=O)c1ccc(NC(=O)CC2C(=O)N(c3ccc(C)cc3)C(=O)N2C2CCCC2)cc1 (centres undefined) | 0% | . | . | . | . | . | . | . | .
O=C(CSc1ncnc2nc[nH]c12)c1ccc(Cl)cc1 | -16% | 130% | 14µM* | -19% | -7%[10.4 µM] | -7% | -1% | -5% | 9%
